Compound activity: PubChem BioAssay, The Scripps Research Institute Molecular Screening Center
Sampled rows, rich in hits. Any-hit rate of the full collection: about 4.1%.
DAX1 inh-1: NR0B1 (DAX1) inhibition | inhibition, % at 6.75 µM | P51843 | AID 504766 | HEK293 Gal4-DAX1 luciferase reporter, luminescence | 0.99% of 340,000 active;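 active = inhibition above the mean over all tested compounds plus 3 SD, cut at about 4.2% in these data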;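 note: inhibition shows as a rise in luminescence from relieved DAX1 repression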
Target sequence (P51843 207-470 limits assumed): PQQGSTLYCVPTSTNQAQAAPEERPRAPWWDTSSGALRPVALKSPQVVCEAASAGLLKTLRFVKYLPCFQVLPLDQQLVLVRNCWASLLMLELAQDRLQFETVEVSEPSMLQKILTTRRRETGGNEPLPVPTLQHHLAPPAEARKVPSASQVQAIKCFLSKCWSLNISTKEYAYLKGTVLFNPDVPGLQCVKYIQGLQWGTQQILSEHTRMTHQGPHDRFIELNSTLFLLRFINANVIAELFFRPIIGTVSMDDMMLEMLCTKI
DAX1 inh-2: inhibitors of DAX1 repression of SF-1 activated StAR promoter; HEK293T StAR-luciferase reporter, SF-1/DAX-1 repression relief; inhibition, % at 6.8 µM; 1.1% of 370,000 active; AID 652010;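 active = inhibition above the mean over all tested compounds plus 3 SD, cut at about 3.6% in these data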;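 note: higher inhibition means more luminescence from relief of DAX-1 repression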
hgDAF-12 ag: hgDAF-12 agonism, primary luciferase screen. HEK293 GAL4-hgDAF12 UAS-luciferase reporter, agonist luminescence; normalized to butyrate control. AID 687014. 1.8% of 370,000 active. activation, % at 6.8 µM;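 active = activation above a cutoff set at the mean of all screened compounds plus 3 SD, cut at about 10% in these data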
hcDAF-12 act: activates DAF-12 receptor from parasite H. contortus. AID 652067. 1.4% of 370,000 active. activation, % at 6.8 µM. HEK293 hcDAF-12 lit1-tk-luc reporter, luminescence; 0% DMSO, 100% Δ7-dafachronic acid;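 active = activation above the mean of all tested compounds plus 3 SD, cut at about 5.5% in these data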
ssDAF-12 act: activates DAF-12 receptor from parasite S. stercoralis; HEK293 ssDAF-12/GRIP1 lit1-tk-luc reporter, luminescence; % of 3 µM dafachronic acid response; activation, % at 6.8 µM; 1% of 370,000 active; AID 652126;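 active = activation above the mean over all tested compounds plus 3 SD, cut at about 0.9% in these data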
Large screens that a line does not name were inactive.

COc1ccc2oc(C(=O)NC(C)(C)C)c(C)c2c1	hgDAF-12 ag 12.6
Cc1ccc(C(=O)CCC(=O)Nc2ccccc2F)cc1	ssDAF-12 act 1.0
CCOc1cc(S(=O)(=O)n2cnc(C)c2)ccc1Cl	DAX1 inh-1 4.5
Cc1ccc2c(Cl)c(C(=O)Nc3cc(C)on3)sc2c1	DAX1 inh-1 5.2
CCOC(=O)C(=O)c1csc(NC(=O)CCSc2ccc(C)cc2)n1	DAX1 inh-1 4.4
CCOc1ccc(-n2c(SCC(=O)Nc3ccc4c(c3)OCCO4)nnc2-c2ccncc2)cc1	none (no result: DAX1 inh-1)
O=C(CSc1nnc(COc2ccccc2)n1-c1ccc(Cl)cc1)Nc1ccc2c(c1)OCCO2	none (no result: DAX1 inh-1)
O=S1(=O)c2ccc(Br)cc2OC[C@@H](c2ccccc2)N1Cc1cn(CCC2OCCCO2)nn1	none (no result: DAX1 inh-1)
Cc1c(Cl)c([N+](=O)[O-])nn1CC(=O)N1CCN(Cc2ccccc2)CC1	DAX1 inh-1 4.4
O=C(Nc1ccc2[nH]ncc2c1)c1ccccc1Br	hgDAF-12 ag 12
CCOC(=O)c1c(Nc2ccc(OC)cc2)n[nH]c1C	DAX1 inh-2 4.3 (no result: DAX1 inh-1)
CNC(=O)CSc1nc2c([nH]c3ccccc32)c(=O)n1CCOC	hcDAF-12 act 5.6
CCCc1nnn(S(=O)(=O)c2ccc([N+](=O)[O-])cc2)c1CCC	DAX1 inh-1 5.0
CCCC(=O)Nc1ccc(NC(=O)c2ccco2)c(OC)c1	DAX1 inh-2 3.7
CCOc1ccc(NC(=O)CN2C(=O)C3CCCN3C2=O)cc1 (stereo unspecified)	DAX1 inh-1 4.7
COC(=O)CC#C[C@H](C)[C@@H](NS(C)(=O)=O)C1CCCCC1	none (no result: DAX1 inh-1)
CN(C)CCCNC(=O)CC1C[C@H](C(=O)N2CCCCC2)[C@@]2(CCc3ccccc3)c3[nH]c4ccccc4c3CCN2C1=O (stereo partly specified)	DAX1 inh-2 3.9
CC1CC(C)CN(C(=O)c2cn(C)c3ccc(S(=O)(=O)N(C)C)cc3c2=O)C1 (stereo unspecified)	DAX1 inh-1 4.5
O=C(NC(c1ccccc1)c1ccccc1)C1CCCC1	ssDAF-12 act 1.4
c1ccc2c(c1)Nc1cc3ccccc3cc1S2	hcDAF-12 act 6.5
Cc1ccc(S(=O)(=O)NC(C(=O)OCC(=O)NC2CCS(=O)(=O)C2)C(C)C)cc1 (stereo unspecified)	none
COc1ccc(C(=O)Nc2ccc3[nH]ncc3c2)cc1	hgDAF-12 ag 13
Cc1cccc(NC(=O)Nc2cccc(C#N)c2)n1	DAX1 inh-1 5.4
O=C(NC1CCN(Cc2ccccc2)CC1)C1CCCN(c2nnc(-n3cccc3)s2)C1 (stereo unspecified)	hgDAF-12 ag 11
CCOC(=O)c1c(CN2CCN(C)CC2)n(-c2ccccc2)c2cc(Br)c(O)cc12	none
Cc1ccnc(SCc2cc(=O)c(OC(=O)c3ccc([N+](=O)[O-])cc3)co2)n1	none (no result: DAX1 inh-1, DAX1 inh-2)
C[C@]12C(=O)N(c3ccc(Br)cc3)C(=O)N1[C@H]1c3ccccc3OC[C@@H]1[C@H]2c1ccccc1	hcDAF-12 act 5.8
O=C(Nc1ccc(Br)cc1)OCCN1CCCC12CCC(c1ccccc1)CC2 (stereo unspecified)	none (no result: DAX1 inh-1, DAX1 inh-2)
O=C(Nc1ccc(F)c(C(F)(F)F)c1)Nc1nnc(-c2ccncc2)s1	none (no result: DAX1 inh-1, DAX1 inh-2)
O=C(c1ccco1)N1CCN(C(=O)c2ccco2)CC1	none (no result: DAX1 inh-1)
Nc1ccc2nc(N)sc2c1	none
COc1ccc(CN[C@@H]2CC[C@@]34CCCN3C(=O)CCC[C@H]4C2)cc1	none (no result: DAX1 inh-1, DAX1 inh-2)
CC(C)(C)OC(=O)NCc1ccc(NC(=O)c2nc[nH]c2C(=O)Nc2cc(Br)ccc2F)cc1	ssDAF-12 act 1.1 (no result: DAX1 inh-1)
O=C(CCc1ccccc1)NC(=S)Nc1ccccc1Br	DAX1 inh-1 8.4
CCCCN1CC(COc2ccc(OC)cc2)OCCS1(=O)=O (stereo unspecified)	none (no result: DAX1 inh-1)
CC[C@H](C)C(=O)O[C@H]1CCC=C2C=C[C@H](C)[C@H](CC[C@@H]3C[C@@H](O)CC(=O)O3)[C@H]21	DAX1 inh-2 3.9
CCC(NC(=O)Cn1c(-c2ccccc2)cc(C(C)=O)c1C)c1ccccc1 (stereo unspecified)	none (no result: DAX1 inh-1)
Cc1c(N=Cc2ccc(O)c(Br)c2)cccc1[N+](=O)[O-]	hcDAF-12 act 6.1, ssDAF-12 act 1.1
Cc1ccc(/C=C/C(=O)Nc2nc3ccccc3[nH]2)cc1	hcDAF-12 act 5.8
CC(=O)c1cc2c(cc1N/C(=N/S(=O)(=O)c1ccccc1)c1ccc(Cl)cc1)OCO2	ssDAF-12 act 1.6
CCCCOCCCNC(=O)C[C@@H]1C(=O)N(Cc2ccc(OC)cc2)/C2=C/CCCCC[C@@]21C(=O)OCC	none (no result: DAX1 inh-1)
OC(c1ccc(F)cc1)c1ncc(-c2ccccc2F)[nH]1 (stereo unspecified)	hgDAF-12 ag 11 (no result: DAX1 inh-1)
CC(=O)Nc1ccc(O)c(-c2nc3ccccc3s2)c1	hgDAF-12 ag 14
COC(=O)[C@]12C[C@H](CC(=O)N3CCSCC3)C(=O)N(Cc3ccc4c(c3)OCO4)C1=C[C@H](COCc1ccccc1)O[C@@H]2C	none (no result: DAX1 inh-1)
Cc1ccc(NCN2C(=O)c3ccccc3C2=O)c(C)n1	none (no result: DAX1 inh-1)
O=C(NCCCc1ccccc1)c1ccccc1	none
O=C(NCc1cccs1)C1CCCN(S(=O)(=O)c2ccccc2)C1 (stereo unspecified)	none (no result: DAX1 inh-1)
O=C(CSc1nnc(NC(=O)c2ccccc2F)s1)NCC1CCCO1 (stereo unspecified)	DAX1 inh-2 3.8
O=C(NCc1ccccc1)C1CCN(c2nc(-c3ccc(Br)cc3)cs2)CC1	none (no result: DAX1 inh-1, DAX1 inh-2)
Clc1ccc(N/N=C/c2cccnc2)cc1	hcDAF-12 act 6.0
C[C@H]1/C=C/CC(=O)N[C@@H](c2ccccc2)[C@@H](C)/C=C/CC(=O)N[C@H]1c1ccccc1	none (no result: DAX1 inh-1)
COc1ccc(NC(=O)N(C)[C@H]2C[C@H]3c4[nH]c5c(-c6ccccc6)cccc5c4CCN3C(=O)[C@H]2[C@H](C)O)cc1	none (no result: DAX1 inh-1)
Cc1noc(N)c1C(=O)Nc1ccc(C(C)(C)C)cc1	hgDAF-12 ag 13
O=C(NCCc1ccccc1F)c1ccc2c(c1)ncn2C1CCCCC1	none (no result: DAX1 inh-1)
CCN1CCCC1CN(Cc1cc2cc(C)ccc2[nH]c1=O)C(=O)Nc1ccccc1OC (stereo unspecified)	DAX1 inh-2 4.0
O=C(O)COc1ccc(/C=N/NC(=O)c2ccccc2Br)cc1	none (no result: DAX1 inh-2, hgDAF-12 ag, hcDAF-12 act, ssDAF-12 act)
CC(=O)NNC(=O)c1cc2c3ccccc3n(C)c2s1	none
CCOC(=O)C1(Cc2ccccc2C)CCCN(Cc2cn(C)nc2C)C1 (stereo unspecified)	DAX1 inh-1 6.1
C(=C\c1ccccc1)/CSc1nc2ncccc2[nH]1	DAX1 inh-1 4.5
CC(C)c1ccc(NC(=S)N2CCCC2)cc1	DAX1 inh-2 3.9
CCN(CC)C(=O)CSc1nnc(-c2ccc(C(C)(C)C)cc2)n1-c1ccc(Cl)cc1	none (no result: DAX1 inh-1)
CCCc1cc(-c2ccc3c(c2)COc2c4ccccc4nn2-3)on1	none
CCCCOCCCNC(=O)C[C@@H]1C(=O)N(CCc2ccc(Cl)cc2)C2=CCCC[C@]21C(=O)OCC	none (no result: DAX1 inh-1)
O=C(OCCN1CCN(C2CN(Cc3cn(Cc4ccccc4Cl)nn3)S(=O)(=O)C2)CC1)c1cccs1 (stereo unspecified)	none (no result: DAX1 inh-1)
COC(=O)C[C@@H]1CC[C@H]2[C@@H](COc3ccc(NC(=O)NC(C)C)cc3C(=O)N2C)O1	none (no result: DAX1 inh-1)
CCCCCCC[C@@H](C/C=C/CCC(=O)N(C)C/C(=C/Cl)C/C(=C\C(=O)N1C[C@H](O)CC1=O)OC)OC	none
On1c(-c2ccc(Cl)cc2)nc2ccccc21	hgDAF-12 ag 11 (no result: DAX1 inh-1)
CC(=O)Nc1ccc(C(C#N)=Cc2ccc(N(C)CCC#N)cc2)cc1	none
O=C(COc1ccc2ccccc2c1Br)N1CCCC1	DAX1 inh-2 3.9
CN1CCCCC(NC(=O)c2cccc([N+](=O)[O-])c2)C1=O (stereo unspecified)	none (no result: DAX1 inh-1)
